The subject of experiment [1] is Jurkat. The experiment is described as follows: mean cell size (FSC-A) relative to DMSO control (fraction of control); higher = larger cells. The settings on record: 48 h. In a few lines: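 Jurkat cells at 600 cells/µl were incubated for 1 h and then treated for 48h with the Enzo Screen-Well FDA Approved Drug Library v2.0 at 25µM, with DMSO at 0.9% (v/v) final. Compounds that reduced counts below 20% of controls were retested in 10-fold dilutions down to 25nM. Cell count and mean cell size, taken as forward scatter area, were measured by flow cytometry relative to solvent-only controls. Each plate carried 6-12 controls, and values are means of 3 biological replicates.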

The subject of experiment [2] is Jurkat. Nature of the experiment: cell count relative to DMSO control (fraction of control); higher = more cells (less growth inhibition). The following applies: 48 h.

Structures can show the parent of a compound that is named as a salt. ± gives the standard deviation.

For `CC[C@]1(O)C[C@@H]2CN(CCc3c([nH]c4ccccc34)[C@@](C(=O)OC)(c3cc4c(cc3OC)N(C)[C@H]3[C@@](O)(C(=O)OC)[C@H](OC(C)=O)[C@]5(CC)C=CCN6CC[C@]43[C@@H]65)C2)C1` [Vinblastine Sulfate] (concentration: 25 nM), the mean cell size in the experiment with Jurkat [1] was 0.971 ± 0.031. Also, the cell count in the experiment with Jurkat [2] is 0.0701 ± 0.058.

For `O=c1[nH]cc(F)c(=O)[nH]1` [Fluorouracil (5-Fluorouracil)] (concentration: 25 µM), the mean cell size in the experiment with Jurkat [1] was 1.12 ± 0.037. The same compound showed a cell count with Jurkat [2] of 0.379 ± 0.023.

As to `CCN(CC)CC(=O)Nc1c(C)cccc1C` [Lidocaine·HCl·H2O] (concentration: 25 µM), the mean cell size with Jurkat [1] amounted to 1.01 ± 0.033. Moreover, the cell count in the experiment with Jurkat [2] came to 1.03 ± 0.14.

Take `C[C@H](Cn1cnc2c(N)ncnc21)OCP(=O)(O)O` [Tenofovir] (concentration: 2.5 µM): in the experiment with Jurkat [1], the mean cell size came to 0.997 ± 0.14. Besides, the cell count in the experiment with Jurkat [2] was found to be 0.894 ± 0.016.

In the case of `CN(C)CCOc1ccc(/C(=C(/CCCl)c2ccccc2)c2ccccc2)cc1` [Toremifene Base] (concentration: 25 µM), in the experiment on Jurkat [1], the mean cell size was 0.9556 ± 0.0078. For the same compound, the cell count in the experiment on Jurkat [2] is 0.948 ± 0.079.

In turn, `CC(C)(C)NC(=O)[C@@H]1CN(Cc2cccnc2)CCN1C[C@@H](O)C[C@@H](Cc1ccccc1)C(=O)N[C@H]1c2ccccc2C[C@H]1O` [Indinavir] (concentration: 25 µM) returned a mean cell size in the experiment on Jurkat [1] of 0.93 ± 0.056. In the experiment with Jurkat [2], this compound showed a cell count of 0.539 ± 0.068.

`CC(=O)OCC(=O)[C@@]12OC(C)(C)O[C@@H]1C[C@H]1[C@@H]3C[C@H](F)C4=CC(=O)C=C[C@]4(C)[C@@]3(F)[C@@H](O)C[C@@]12C` [Fluocinonide] (concentration: 25 µM) displayed a mean cell size with Jurkat [1] of 0.944 ± 0.027. This compound also came in with a cell count in the experiment with Jurkat [2] of 0.551 ± 0.03.

The compound `Cn1nnc2c(C(N)=O)ncn2c1=O` [Temozolomide] (concentration: 25 µM) came in with a mean cell size in the experiment with Jurkat [1] of 0.959 ± 0.052. In addition, the cell count in the experiment with Jurkat [2] worked out at 0.543 ± 0.12.

`O=C1Cc2cc(CCN3CCN(c4nsc5ccccc45)CC3)c(Cl)cc2N1` [Ziprasidone] (concentration: 25 µM) yielded a mean cell size in the experiment with Jurkat [1] of 0.98 ± 0.062. Also, the cell count with Jurkat [2] was found to be 0.838 ± 0.098.

`C[C@@H](O[C@H]1OCCN(Cc2n[nH]c(=O)[nH]2)[C@H]1c1ccc(F)cc1)c1cc(C(F)(F)F)cc(C(F)(F)F)c1` [Aprepitant] (concentration: 2.5 µM) showed a mean cell size in the experiment with Jurkat [1] of 1.08 ± 0.022. Further, in the experiment with Jurkat [2], the cell count was 0.651 ± 0.024.

Regarding `CN1C(=O)OC(C)(C)C1=O` [Trimethadione] (concentration: 25 µM), in the experiment on Jurkat [1], the mean cell size turned out to be 1.07 ± 0.016. This compound also returned a cell count in the experiment on Jurkat [2] of 1.02 ± 0.025.

Turning to `Cc1onc(-c2ccccc2)c1C(=O)N[C@@H]1C(=O)N2[C@@H]1SC(C)(C)[C@@H]2C(=O)O` [Oxacillin·Na] (concentration: 25 µM), the mean cell size in the experiment with Jurkat [1] stood at 0.9367 ± 0.005. This compound had a cell count in the experiment with Jurkat [2] of 0.975 ± 0.1.

Consider `C=CC1=C(C(=O)O)N2C(=O)[C@@H](NC(=O)/C(=N\O)c3csc(N)n3)[C@H]2SC1` [Cefdinir] (concentration: 25 µM), for which the mean cell size with Jurkat [1] was 0.976 ± 0.059. The compound further yielded a cell count with Jurkat [2] of 0.765 ± 0.12.

Regarding `C[C@H]1O[C@@H](O[C@H]2[C@@H](O)C[C@H](O[C@H]3[C@@H](O)C[C@H](O[C@H]4CC[C@@]5(C)[C@H](CC[C@@H]6[C@@H]5C[C@@H](O)[C@]5(C)[C@@H](C7=CC(=O)OC7)CC[C@]65O)C4)O[C@@H]3C)O[C@@H]2C)C[C@H](O)[C@@H]1O` [Digoxin] (concentration: 25 nM), the mean cell size in the experiment on Jurkat [1] amounted to 0.91 ± 0.065. In the experiment with Jurkat [2], this compound returned a cell count of 0.175 ± 0.093.

For the compound `O=C1NC(c2ccccc2)(c2ccccc2)C(=O)N1COP(=O)(O)O` [Fosphenytoin·Na Pentahydrate] (concentration: 25 µM), the mean cell size in the experiment on Jurkat [1] came out at 0.887 ± 0.058. Besides, the cell count in the experiment on Jurkat [2] was determined as 0.498 ± 0.074.

For the compound `CC1COc2c(N3CCN(C)CC3)c(F)cc3c(=O)c(C(=O)O)cn1c23` (stereo not drawn) [Ofloxacin] (concentration: 25 µM), in the experiment on Jurkat [1], the mean cell size is 0.928 ± 0.011. This compound gave a cell count with Jurkat [2] of 0.989 ± 0.073.

As for `NC1=NCC2c3ccccc3Cc3ccccc3N12` (stereo not drawn) [Epinastine·HCl] (concentration: 25 µM), the mean cell size in the experiment on Jurkat [1] is 0.951 ± 0.014. The cell count in the experiment with Jurkat [2] turned out to be 1.06 ± 0.077.

For the compound `O=C(O[C@@H]1C[C@@H]2C[C@H]3C[C@H](C1)N2CC3=O)c1c[nH]c2ccccc12` [Dolasetron] (concentration: 25 µM), the mean cell size with Jurkat [1] stood at 0.921 ± 0.029. For the same compound, the cell count in the experiment on Jurkat [2] worked out at 0.29 ± 0.053.

`CC(c1cc2ccccc2s1)N(O)C(N)=O` (stereo not drawn) [Zileuton] (concentration: 25 µM): the mean cell size in the experiment on Jurkat [1] was 1 ± 0.038. In the experiment with Jurkat [2], the cell count was found to be 0.839 ± 0.068.

In the case of `O=C(NCC1CCCCN1)c1cc(OCC(F)(F)F)ccc1OCC(F)(F)F` (stereo not drawn) [Flecainide Acetate] (concentration: 25 µM), the mean cell size with Jurkat [1] was 0.97 ± 0.014. In the experiment with Jurkat [2], the cell count worked out at 0.725 ± 0.033.

In turn, `CCC[C@@H]1C[C@@H](C(=O)N[C@@H]([C@H]2O[C@H](SC)[C@H](O)[C@@H](O)[C@H]2O)[C@H](C)Cl)N(C)C1` [Clindamycin·HCl] (concentration: 25 µM) showed a mean cell size with Jurkat [1] of 1.07 ± 0.062. Besides, the cell count in the experiment on Jurkat [2] came out at 0.805 ± 0.14.

Consider `Fc1ccc([C@@H]2CCNC[C@H]2COc2ccc3c(c2)OCO3)cc1` [Paroxetine·HCl] (concentration: 2.5 µM), for which the mean cell size with Jurkat [1] was found to be 1.01 ± 0.059. The compound also yielded a cell count in the experiment with Jurkat [2] of 0.24 ± 0.057.

For the compound `Brc1c(NC2=NCCN2)ccc2nccnc12` [Brimonidine] (concentration: 25 µM), in the experiment with Jurkat [1], the mean cell size came out at 0.954 ± 0.027. This compound showed a cell count in the experiment with Jurkat [2] of 0.9 ± 0.091.

Take `C[C@@](Cc1ccc(O)c(O)c1)(NN)C(=O)O` [Carbidopa] (concentration: 25 µM): the mean cell size in the experiment with Jurkat [1] stood at 0.939 ± 0.027. This compound had a cell count in the experiment on Jurkat [2] of 0.439 ± 0.09.

The values are drawn from the supplement of paper PMC4709259.
